From paper PMC7862700, “An all-to-all approach to the identification of sequence-specific readers for epigenetic DNA modifications on cytosine”

Key:
Experiment in all cases: DAPPL (digital affinity profiling via proximity ligation, sequencing); 10 mM Tris-HCl pH 7.5, 50 mM NaCl, 1 mM DTT, 4% glycerol, room temperature, 30 min; GST-TFs on glutathione beads, 16-mer random dsDNA library, 0.1% formaldehyde crosslink after washing; high values mean tight binding
Conditions in all cases: protein: recombinant; tags: N-terminal GST; dsDNA, one strand shown
GABPA = biological target: T1, GABPA (Homo sapiens, UniProt Q06546 1-454)
T1 sequence: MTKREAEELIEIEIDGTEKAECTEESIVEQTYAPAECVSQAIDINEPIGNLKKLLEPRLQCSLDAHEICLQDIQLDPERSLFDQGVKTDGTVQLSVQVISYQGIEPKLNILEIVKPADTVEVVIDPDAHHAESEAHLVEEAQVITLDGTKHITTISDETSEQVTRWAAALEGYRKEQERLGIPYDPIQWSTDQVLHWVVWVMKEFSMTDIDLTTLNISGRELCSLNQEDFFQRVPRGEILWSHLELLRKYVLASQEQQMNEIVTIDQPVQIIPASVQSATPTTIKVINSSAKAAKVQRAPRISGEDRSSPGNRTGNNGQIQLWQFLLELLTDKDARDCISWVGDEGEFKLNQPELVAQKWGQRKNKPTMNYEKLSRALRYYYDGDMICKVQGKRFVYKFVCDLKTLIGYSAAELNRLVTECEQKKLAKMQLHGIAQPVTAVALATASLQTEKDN
Summary of the method: (§1)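 Binding signal is defined as a hexamer's read frequency for one factor over its frequency for the tag-only sample. To obtain reads, GST-fused human transcription factors were expressed in yeast, captured on glutathione beads, barcoded with DNA and pooled with that sample. Pools met 200 nmole of a 16-mer random double-stranded DNA library in Tris/NaCl/DTT/glycerol buffer for 30 min at room temperature before washing, 0.1% formaldehyde crosslinking, proximity ligation (BsaI/T4 ligase, 1 h, 37 °C), PCR and Illumina NextSeq500 sequencing.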

ELF1 = ELF1 (Homo sapiens, UniProt P32519 1-619)
Chain of ELF1 (P32519 whole entry): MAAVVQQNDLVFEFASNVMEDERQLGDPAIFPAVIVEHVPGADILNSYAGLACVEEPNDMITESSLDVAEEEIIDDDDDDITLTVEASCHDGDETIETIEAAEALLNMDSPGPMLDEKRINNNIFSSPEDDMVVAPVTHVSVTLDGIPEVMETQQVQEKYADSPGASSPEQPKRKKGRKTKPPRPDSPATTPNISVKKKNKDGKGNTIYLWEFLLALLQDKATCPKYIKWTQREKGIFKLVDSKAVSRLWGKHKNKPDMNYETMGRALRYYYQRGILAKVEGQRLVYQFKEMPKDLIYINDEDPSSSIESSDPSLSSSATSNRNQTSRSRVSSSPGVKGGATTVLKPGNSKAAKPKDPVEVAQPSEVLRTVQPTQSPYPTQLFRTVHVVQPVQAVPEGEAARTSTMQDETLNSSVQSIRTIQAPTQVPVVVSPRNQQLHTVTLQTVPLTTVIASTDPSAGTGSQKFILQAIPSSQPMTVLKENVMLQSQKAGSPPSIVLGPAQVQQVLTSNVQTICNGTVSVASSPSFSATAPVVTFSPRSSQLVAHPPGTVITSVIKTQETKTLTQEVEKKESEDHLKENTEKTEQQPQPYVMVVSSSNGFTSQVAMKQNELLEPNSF
Summary of the method: as §1

EHF = biological target: T2, EHF (Homo sapiens, UniProt Q9NZC4 1-300)
T2 sequence: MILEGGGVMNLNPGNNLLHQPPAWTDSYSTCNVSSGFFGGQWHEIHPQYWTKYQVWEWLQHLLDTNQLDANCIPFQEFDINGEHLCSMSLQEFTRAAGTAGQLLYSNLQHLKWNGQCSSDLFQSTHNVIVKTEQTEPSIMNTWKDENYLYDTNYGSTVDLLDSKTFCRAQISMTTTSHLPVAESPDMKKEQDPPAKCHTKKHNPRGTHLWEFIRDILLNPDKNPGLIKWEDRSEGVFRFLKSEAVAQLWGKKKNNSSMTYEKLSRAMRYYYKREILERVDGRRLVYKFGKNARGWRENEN
Summary of the method: as §1

SPIB = SPIB (Homo sapiens, UniProt Q01892 1-262)
Chain of SPIB (Q01892 whole entry): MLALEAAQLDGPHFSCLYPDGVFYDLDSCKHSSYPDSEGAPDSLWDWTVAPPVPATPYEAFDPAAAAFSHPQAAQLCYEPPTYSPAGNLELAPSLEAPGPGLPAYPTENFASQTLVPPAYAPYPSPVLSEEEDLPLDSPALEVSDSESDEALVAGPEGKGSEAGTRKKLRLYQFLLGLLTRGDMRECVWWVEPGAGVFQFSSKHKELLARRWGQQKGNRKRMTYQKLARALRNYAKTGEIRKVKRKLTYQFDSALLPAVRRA
Summary of the method: as §1

ELK3 = biological target: T3, ELK3 (Homo sapiens, UniProt P41970 1-407)
T3 sequence: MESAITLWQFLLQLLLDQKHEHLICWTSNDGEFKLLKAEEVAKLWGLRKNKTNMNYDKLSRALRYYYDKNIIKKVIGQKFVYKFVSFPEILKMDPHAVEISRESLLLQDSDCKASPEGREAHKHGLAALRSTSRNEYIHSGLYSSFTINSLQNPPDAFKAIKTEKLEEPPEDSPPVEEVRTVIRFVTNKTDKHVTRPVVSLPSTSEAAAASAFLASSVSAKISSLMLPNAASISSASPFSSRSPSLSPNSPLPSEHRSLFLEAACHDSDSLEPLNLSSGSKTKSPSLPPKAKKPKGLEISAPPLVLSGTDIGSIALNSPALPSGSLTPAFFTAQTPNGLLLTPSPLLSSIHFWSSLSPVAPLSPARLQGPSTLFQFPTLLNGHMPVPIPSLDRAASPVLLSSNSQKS
Summary of the method: as §1

SPIC = biological target: T4, SPIC (Homo sapiens, UniProt Q8N5J4 1-248)
T4 sequence: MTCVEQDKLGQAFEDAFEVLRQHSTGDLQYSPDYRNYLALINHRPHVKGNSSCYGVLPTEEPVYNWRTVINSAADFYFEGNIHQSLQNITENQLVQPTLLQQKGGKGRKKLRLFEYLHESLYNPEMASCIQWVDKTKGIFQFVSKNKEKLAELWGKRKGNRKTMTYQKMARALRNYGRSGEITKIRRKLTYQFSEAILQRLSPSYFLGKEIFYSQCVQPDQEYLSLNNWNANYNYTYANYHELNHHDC
Summary of the method: as §1

ELF4 = ELF4 (Homo sapiens, UniProt Q99607 1-663)
Chain of ELF4 (Q99607 whole entry): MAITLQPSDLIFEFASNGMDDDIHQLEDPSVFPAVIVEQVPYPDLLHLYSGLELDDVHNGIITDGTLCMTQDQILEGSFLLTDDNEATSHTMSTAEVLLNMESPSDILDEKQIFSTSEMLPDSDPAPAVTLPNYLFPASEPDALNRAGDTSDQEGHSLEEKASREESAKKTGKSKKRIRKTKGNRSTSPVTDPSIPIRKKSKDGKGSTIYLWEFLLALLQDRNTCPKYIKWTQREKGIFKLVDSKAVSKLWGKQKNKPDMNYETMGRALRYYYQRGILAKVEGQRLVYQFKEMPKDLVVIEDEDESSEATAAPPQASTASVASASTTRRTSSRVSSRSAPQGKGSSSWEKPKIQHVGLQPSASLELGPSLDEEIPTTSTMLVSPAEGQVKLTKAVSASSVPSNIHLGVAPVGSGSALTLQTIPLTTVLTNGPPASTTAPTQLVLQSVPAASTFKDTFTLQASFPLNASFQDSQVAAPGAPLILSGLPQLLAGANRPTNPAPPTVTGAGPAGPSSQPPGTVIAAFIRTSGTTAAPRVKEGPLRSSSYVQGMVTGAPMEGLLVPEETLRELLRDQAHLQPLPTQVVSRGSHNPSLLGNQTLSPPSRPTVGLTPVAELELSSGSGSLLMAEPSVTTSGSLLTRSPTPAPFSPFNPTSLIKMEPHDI
Summary of the method: as §1

ELK4 = biological target: T5, ELK4 (Homo sapiens, UniProt P28324-2 1-405)
T5 sequence: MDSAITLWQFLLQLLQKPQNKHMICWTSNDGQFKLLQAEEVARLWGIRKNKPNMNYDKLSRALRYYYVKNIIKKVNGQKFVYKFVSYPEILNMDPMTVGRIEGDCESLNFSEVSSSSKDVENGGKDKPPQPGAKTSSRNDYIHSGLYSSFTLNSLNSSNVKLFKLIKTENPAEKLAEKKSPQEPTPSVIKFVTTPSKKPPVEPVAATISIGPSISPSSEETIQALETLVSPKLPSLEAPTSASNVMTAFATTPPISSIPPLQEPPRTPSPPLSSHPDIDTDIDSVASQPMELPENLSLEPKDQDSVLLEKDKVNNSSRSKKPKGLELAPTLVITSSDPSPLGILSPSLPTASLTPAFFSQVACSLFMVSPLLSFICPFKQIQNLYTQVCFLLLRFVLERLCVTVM
Summary of the method: as §1

ELF3 = biological target: T6, ELF3 (Homo sapiens, UniProt P78545 1-371)
T6 sequence: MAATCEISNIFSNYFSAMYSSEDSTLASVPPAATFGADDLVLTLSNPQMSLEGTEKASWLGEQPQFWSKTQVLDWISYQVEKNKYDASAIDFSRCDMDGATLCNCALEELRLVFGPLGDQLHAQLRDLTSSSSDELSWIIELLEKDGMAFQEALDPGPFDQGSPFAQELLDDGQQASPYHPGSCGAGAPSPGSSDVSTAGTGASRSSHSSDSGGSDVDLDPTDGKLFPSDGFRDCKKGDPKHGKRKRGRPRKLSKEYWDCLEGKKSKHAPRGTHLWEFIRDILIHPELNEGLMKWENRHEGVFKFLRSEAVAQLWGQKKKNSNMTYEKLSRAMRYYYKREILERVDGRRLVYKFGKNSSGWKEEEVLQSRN
Summary of the method: as §1

ETV1 = ETV1 (Homo sapiens, UniProt P50549 1-477)
Chain of ETV1 (P50549 whole entry): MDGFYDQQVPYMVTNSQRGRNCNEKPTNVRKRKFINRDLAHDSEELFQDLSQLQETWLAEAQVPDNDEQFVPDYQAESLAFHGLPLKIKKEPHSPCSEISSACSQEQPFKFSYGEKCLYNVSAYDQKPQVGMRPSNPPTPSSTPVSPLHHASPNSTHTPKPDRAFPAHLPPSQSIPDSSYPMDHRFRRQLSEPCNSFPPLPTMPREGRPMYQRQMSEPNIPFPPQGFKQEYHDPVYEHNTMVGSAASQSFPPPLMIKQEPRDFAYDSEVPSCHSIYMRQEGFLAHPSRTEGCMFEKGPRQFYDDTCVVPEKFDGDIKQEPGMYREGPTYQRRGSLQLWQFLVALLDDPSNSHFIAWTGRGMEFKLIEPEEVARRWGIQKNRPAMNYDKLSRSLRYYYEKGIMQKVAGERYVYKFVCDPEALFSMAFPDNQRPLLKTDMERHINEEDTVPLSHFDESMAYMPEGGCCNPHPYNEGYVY
Summary of the method: as §1

ERF = biological target: T7, ERF (Homo sapiens, UniProt P50548 1-548)
T7 sequence: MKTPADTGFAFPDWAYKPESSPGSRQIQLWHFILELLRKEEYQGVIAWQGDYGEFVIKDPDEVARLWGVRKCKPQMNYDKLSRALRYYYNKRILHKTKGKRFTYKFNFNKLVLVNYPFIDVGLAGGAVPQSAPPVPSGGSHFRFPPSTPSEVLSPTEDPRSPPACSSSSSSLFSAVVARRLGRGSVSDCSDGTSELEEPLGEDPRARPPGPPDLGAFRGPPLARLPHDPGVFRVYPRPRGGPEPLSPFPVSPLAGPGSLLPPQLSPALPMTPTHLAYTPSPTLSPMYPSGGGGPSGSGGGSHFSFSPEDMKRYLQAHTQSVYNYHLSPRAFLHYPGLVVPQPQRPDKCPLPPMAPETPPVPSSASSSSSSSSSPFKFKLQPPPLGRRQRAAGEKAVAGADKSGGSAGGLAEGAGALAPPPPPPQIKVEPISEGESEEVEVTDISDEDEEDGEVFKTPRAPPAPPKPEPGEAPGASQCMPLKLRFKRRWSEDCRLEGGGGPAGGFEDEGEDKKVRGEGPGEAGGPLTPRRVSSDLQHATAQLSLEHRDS
Summary of the method: as §1

ETV3L = biological target: T8, ETV3L (Homo sapiens, UniProt Q6ZN32 1-361)
T8 sequence: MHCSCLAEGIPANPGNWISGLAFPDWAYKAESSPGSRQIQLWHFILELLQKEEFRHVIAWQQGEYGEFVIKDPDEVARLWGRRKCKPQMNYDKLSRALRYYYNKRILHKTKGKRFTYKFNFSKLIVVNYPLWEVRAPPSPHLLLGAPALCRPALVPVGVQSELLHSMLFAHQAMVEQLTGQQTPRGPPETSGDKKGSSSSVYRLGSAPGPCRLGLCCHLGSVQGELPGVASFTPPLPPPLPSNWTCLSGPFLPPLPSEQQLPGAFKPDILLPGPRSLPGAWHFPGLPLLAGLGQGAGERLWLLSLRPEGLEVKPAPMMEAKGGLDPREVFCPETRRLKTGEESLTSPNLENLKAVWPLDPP
Summary of the method: as §1

ETS2 = biological target: T9, ETS2 (Homo sapiens, UniProt P15036 1-469)
T9 sequence: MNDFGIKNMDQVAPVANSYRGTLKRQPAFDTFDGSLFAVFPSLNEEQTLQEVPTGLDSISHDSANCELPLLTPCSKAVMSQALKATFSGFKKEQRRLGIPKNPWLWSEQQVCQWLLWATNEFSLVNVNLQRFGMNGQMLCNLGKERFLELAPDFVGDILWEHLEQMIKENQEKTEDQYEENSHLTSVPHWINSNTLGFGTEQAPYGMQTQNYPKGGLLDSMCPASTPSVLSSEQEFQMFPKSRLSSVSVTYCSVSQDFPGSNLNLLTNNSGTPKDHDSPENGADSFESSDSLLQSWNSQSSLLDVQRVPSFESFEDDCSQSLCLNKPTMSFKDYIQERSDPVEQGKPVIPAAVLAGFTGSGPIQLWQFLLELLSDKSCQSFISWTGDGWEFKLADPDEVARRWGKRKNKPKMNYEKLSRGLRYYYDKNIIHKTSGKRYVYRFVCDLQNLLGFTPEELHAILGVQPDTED
Summary of the method: as §1

SPDEF = biological target: T10, SPDEF (Homo sapiens, UniProt O95238 1-335)
T10 sequence: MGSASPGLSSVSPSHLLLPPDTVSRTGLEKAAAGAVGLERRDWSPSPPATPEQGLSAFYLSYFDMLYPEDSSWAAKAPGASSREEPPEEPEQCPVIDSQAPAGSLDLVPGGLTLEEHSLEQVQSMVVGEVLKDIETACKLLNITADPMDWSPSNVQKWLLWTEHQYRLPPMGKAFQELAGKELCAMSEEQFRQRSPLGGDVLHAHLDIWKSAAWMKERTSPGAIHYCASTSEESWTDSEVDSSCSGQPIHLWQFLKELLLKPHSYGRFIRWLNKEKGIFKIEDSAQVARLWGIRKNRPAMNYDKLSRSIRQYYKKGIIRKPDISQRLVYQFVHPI
Summary of the method: as §1

ETV7 = biological target: T11, ETV7 (Homo sapiens, UniProt Q9Y603 1-341)
T11 sequence: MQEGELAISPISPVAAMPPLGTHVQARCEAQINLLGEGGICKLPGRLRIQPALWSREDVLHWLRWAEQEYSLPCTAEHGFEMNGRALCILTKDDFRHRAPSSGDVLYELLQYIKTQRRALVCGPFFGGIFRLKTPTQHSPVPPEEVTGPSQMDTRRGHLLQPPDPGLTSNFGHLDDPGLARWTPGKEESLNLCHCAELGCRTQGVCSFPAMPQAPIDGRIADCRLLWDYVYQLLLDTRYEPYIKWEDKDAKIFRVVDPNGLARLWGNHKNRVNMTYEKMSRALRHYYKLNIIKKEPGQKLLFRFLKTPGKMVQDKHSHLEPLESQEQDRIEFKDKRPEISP
Summary of the method: as §1

## GCTAGT
GABPA
  binding signal: 1.06 fold enrichment (6-mer frequency, TF over GST control)
ELF1
  binding signal: 1.16 fold enrichment (6-mer frequency, TF over GST control)
EHF
  binding signal: 1.08 fold enrichment (6-mer frequency, TF over GST control)
SPIB
  binding signal: 1.09 fold enrichment (6-mer frequency, TF over GST control)
ELK3
  binding signal: 1.11 fold enrichment (6-mer frequency, TF over GST control)
SPIC
  binding signal: 1.2 fold enrichment (6-mer frequency, TF over GST control)
ELF4
  binding signal: 1.05 fold enrichment (6-mer frequency, TF over GST control)
ELK4
  binding signal: 1.07 fold enrichment (6-mer frequency, TF over GST control)
ELF3
  binding signal: 1.04 fold enrichment (6-mer frequency, TF over GST control)
ETV1
  binding signal: 1.02 fold enrichment (6-mer frequency, TF over GST control)
ERF
  binding signal: 1.01 fold enrichment (6-mer frequency, TF over GST control)
ETV3L
  binding signal: 1 fold enrichment (6-mer frequency, TF over GST control)
ETS2
  binding signal: 1.07 fold enrichment (6-mer frequency, TF over GST control)
SPDEF
  binding signal: 1.07 fold enrichment (6-mer frequency, TF over GST control)
ETV7
  binding signal: 1.13 fold enrichment (6-mer frequency, TF over GST control)
